Source: PubChem
aSyn UTR act – Activators working through SNCA 5'UTR binding (MLPCN). alpha-synuclein 5'UTR reporter, activators screen. activity score, % (tested at 7.5 µM), hits read low. 300,000 compounds, 7.1% hits. AID 1814; in the data active means activity score below about -60%
An asterisk follows results filed as active. Not all results are given here.

SMILES | aSyn UTR act
Cc1cccc(OCCn2c(=O)n(C)c3ccccc32)c1 | -162*
COC(=O)Nc1ccc(S(=O)(=O)N2CCCc3ccccc32)cc1 | 84
CN(C1=C(NC(=O)c2ccc(Cl)cc2)C(=O)c2ccccc2C1=O)c1ccccc1 | -83*
O=[N+]([O-])c1ccc(N2CCN(c3ccccc3)CC2)cc1 | -80*
N/C(=N\NC(=O)Nc1ccc(Cl)cc1)c1ccccn1 | -114*
O=C(CSc1n[nH]c(-c2ccccn2)n1)Nc1ccc(Cl)cc1 | 74
CS/C(N)=N/N=C/c1ccc2c(c1)OCO2 | -119*
COc1ccccc1Cn1c(/C=C/c2ccccc2)nc2ccccc21 | -111*
COc1ccc(Nc2nc(N3CCCC3)nc3ccccc23)c(OC)c1 | -81*
C=CC[n+]1c(-c2ccc(C)cc2)csc1Nc1ccc(NC(C)=O)cc1 | 100
COc1ccc(CCCC(=O)Nc2ccccc2F)cc1 | -118*
O=C(c1cnn(-c2ccccc2)c1)c1ccccc1O | -106*
COc1ccc([C@@H]2[C@@H]3C(=O)N(C(C)(C)C)C(=O)[C@@H]3[C@]3(Cc4ccccc4)C(=O)N(c4cccc(C)c4)C(=O)N23)cc1 | -63*
NNC(=O)c1ccc2nc(-c3ccc(Br)cc3)cn2c1 | -154*
C(=N\NCc1ccccc1)/c1ccc2nccnc2c1 | -106*
O=C(NC(=S)Nc1nc2c(ccc3ccccc32)s1)c1cccs1 | -63*
CC(=O)c1sc2c(c1OC(=O)c1ccc(Cl)cc1Cl)c(=O)n(-c1ccccc1)c(=S)n2-c1ccccc1 | 101
O=C(NNC(=S)Nc1ccccc1)c1ccc(O)cc1 | -131*
CCOC(=O)C1(CCOc2ccccc2)CCN(Cc2ccc(O)c(Cl)c2)CC1 | 108
CCOC(=O)c1ccc(NC(=O)CC2SCCNC2=O)cc1 (stereo unspecified) | -81*
CC(=O)Oc1ccc(Cl)cc1/C=C/c1ccc2ccccc2n1 | -259*
CCOC(=O)Cc1cc(=O)[nH]c(Nc2nc3ccccc3o2)n1 | -83*
COc1ccc2cc(-c3csc(-c4cccnc4)n3)ccc2c1 | -251*
Oc1cccc(-c2nc3ccc4ccccc4c3c3c2CCC3)c1 | -137*
CSc1cccc(CNC(=O)C2CCC(=O)N(Cc3cccc(C(F)(F)F)c3)C2)c1 (stereo unspecified) | -73*
SMILES | aSyn UTR act
Cc1cc(O)c(NC(=O)c2cccc([N+](=O)[O-])c2)cc1C | -79*
COC(=O)c1ccc(/C=N/Nc2nc(C)c(C)s2)cc1 | -188*
CCS(=O)(=O)N1Cc2ccccc2CC1C(=O)Nc1nc2c(C)cccc2s1 (stereo unspecified) | -69*
N=c1oc2cc(O)ccc2cc1C(=O)Nc1ccc(Br)cc1 | -172*
O=C(Cc1ccc(Br)cc1)N1CCCCCC1 | -176*
Cc1nc(NC(=O)c2ccccc2)sc1-c1csc(Nc2ccc(Cl)cc2Cl)n1 | -84*
COc1ccc(-c2cc3c(=O)n(CC(=O)NCc4ccc(F)cc4)ncn3n2)cc1 | -75*
O=C(Nc1ccccc1)Nc1ccc(Nc2ccccc2)cc1 | -111*
Cc1c(C(=O)NCc2cccnc2)sc2nc(-c3ccc(F)cc3)cn12 | -144*
CC(=O)c1sc(Nc2nc3ccc(F)cc3s2)nc1C | -216*
CCc1nnc(NC(=O)CSc2ccc(-c3ccc(C)cc3)nn2)s1 | -70*
COC(=O)C1C(O)=C(C=Nc2ccc3ccccc3c2)C(=O)CC1(C)C (stereo unspecified) | -75*
CC(C)NC(=S)N/N=C/c1ccc(N2CCOCC2)cc1 | -87*
O=C(Nc1ccnc(-c2cccnc2)n1)c1ccc(Cl)cc1 | -117*
O=C(NC(=S)Nc1ccccn1)c1ccccc1 | -133*
COc1ccc(C(=O)CCNc2cccc(Cl)c2)cc1 | -114*
O=C(CSc1ncccc1-c1nc2ccccc2[nH]1)N1CCc2ccccc21 | -117*
O=C1CN(C(=O)c2cccc(Br)c2)c2ccccc2N1 | -85*
N#Cc1ccc(-c2csc(NC(=O)C3CC3)n2)cc1 | -64*
COc1cc(C(=O)N/N=C/c2cn(Cc3cccc(F)c3)c3ccccc23)ccc1O | 62
CC(C)N(Cc1nccn1C)C(=O)CCc1nnc(CCCc2ccccc2)o1 | -120*
N/C(=N\N=C\c1ccc([N+](=O)[O-])cc1)c1nonc1N | -154*
CSc1ccccc1C(=O)Nc1nc2ccccc2c(=O)[nH]1 | -122*
COc1cccc(CNC(=O)Cc2ccc(NC(=O)C3=C(C)OCCS3)cc2)c1 | -80*
COc1cccc2c1C(=O)c1ccc3ccccc3c1C2=O | -141*
SMILES | aSyn UTR act
Cc1ccc(C2NNC(=O)C2NC(=O)c2ccccc2)cc1 (stereo unspecified) | -111*
Oc1ccc(Br)cc1/C=N/N1CCCCC1 | -221*
CC1CN(S(=O)(=O)c2ccc(C(=O)NCCCn3ccnc3)cc2)CC(C)O1 (stereo unspecified) | 105
COc1ccc(OCc2cc(C(=O)NCC3CCOCC3)no2)c(Cl)c1 | -140*
c1ccc(-n2ncc3c(N4CCC5(CC4)OCCO5)ncnc32)cc1 | -223*
Fc1ccc(-c2ncc3ccccn23)cc1 | -101*
COc1ccc(C(=O)Nc2ccc3ccccc3n2)cc1OC | -139*
COc1cc(C(=O)O/N=C(\N)Cc2ccc([N+](=O)[O-])cc2)cc(OC)c1OC | 81
O=C(NCC(c1cccs1)N1CCOCC1)c1ccc(Cl)cc1 (stereo unspecified) | -100*
COc1ccc(-n2cc(-c3ccccc3)nc2SC)cc1 | -121*
CCCCCC(=O)N/N=C(\C)c1ccccn1 | 67
CN=C1S/C(=C\c2ccc(N3CCCC3)c(F)c2)C(=O)N1C | -139*
Cc1ccc(NC(=O)C(=O)Nc2ccccn2)cc1 | 71
CCC(=O)NCCc1nc2cc(NC(=O)c3ccccc3OC)ccc2n1C | -71*
Nc1c(C(=O)Nc2ccc3c(c2)OCCO3)nnn1Cc1ccccc1Cl | -205*
O=Cc1[nH]c2ccccc2c1N(C(=O)CCl)c1ccc([N+](=O)[O-])cc1 | 84
C/C(CC(=O)Nc1cc(C)ccn1)=N\NC(=O)C(=O)Nc1cccc(C)c1 | -74*
Cc1ccc(NC(=O)c2cccs2)cc1[N+](=O)[O-] | -94*
O=[N+]([O-])c1ccc(Sc2cccc[n+]2[O-])c2nonc12 | 85
COc1ccc(-c2nnn(Cc3ccccc3F)n2)cc1 | -207*
Cc1ccc(C(=O)Cn2ncsc2=N)cc1 | -164*
CCCCC(=O)Nc1cc2nn(-c3ccc(OC)cc3)nc2cc1C | -67*
O=C(Nc1ccc(CN2CCOCC2)cc1)c1ccc(Br)cc1 | -173*
O=C(c1ccccc1)c1cnc(Nc2ccccc2Cl)s1 | -96*
O=C(Nc1nnc(-c2ccc3c(c2)OCCO3)o1)C1CCCCC1 | -88*
SMILES | aSyn UTR act
O=C(NCCc1ccc(F)cc1)c1cccs1 | -139*
CC(=O)N(O)CCCCCNC(=O)CCC(=O)N(O)CCCCCNC(=O)CCC(=O)N(O)CCCCCN | 75
COc1ccc(NC(=O)Nc2nc3c(s2)CCCC3)cc1 | -155*
Cc1cccc(/C=C2\Oc3cc(OS(C)(=O)=O)ccc3C2=O)c1 | -64*
CCOc1ccc2oc(C(=O)Nc3ccc4c(c3)OCO4)c(C)c2c1 | -176*
CN(CCCC1CCCC1)C(=O)CCc1nnc(-c2ccccc2)o1 | -139*
O=c1c2c(nc3cc(-c4ccccc4)[nH]n13)CCS2 | -99*
O=C(N/N=C/c1ccco1)c1cc(-c2ccc3ccccc3c2)n[nH]1 | -75*
COc1ccccc1C(=O)CC(=O)c1ccccc1 | -114*
N/C(=N\OC(=O)c1ccc2c(c1)OCO2)c1ccc([N+](=O)[O-])cc1 | -128*
